This is an account of results in PubChem BioAssay (NCI).

Experiment [1] in a line: NCI Yeast Anticancer Drug Screen. Data for the rad50 strain (AID 155).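 Note: 0% = growth of vehicle-only cultures of the same strain.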 As to conditions: S. cerevisiae rad50 strain growth inhibition, hits give high values. An outline of the steps:
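Inhibition values express reduced yeast growth in compound-treated cultures relative to vehicle-treated controls.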

Experiment [2] is described as follows: NCI Yeast Anticancer Drug Screen. Data for the mec2-1 strain (AID 157). The note with it: S. cerevisiae mec2-1 strain, hits give high values. An outline of the steps:
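Strain: mec2-1 (DNA repair/cell cycle alteration). Compound exposure, then growth measured; inhibition expressed relative to vehicle.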

A short description of experiment [3]: NCI Yeast Anticancer Drug Screen. Data for the sgs1 mgt1 strain (AID 161).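 Note: 0% = growth of cultures given vehicle only.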 As to conditions: S. cerevisiae sgs1 mgt1 strain, hits give high values. An outline of the steps:
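Mutant yeast exposed to compound; growth scored against vehicle-only wells.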

A short description of experiment [4]: NCI Yeast Anticancer Drug Screen. Data for the cln2 rad14 strain (AID 165).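 Note: 0% = growth equal to vehicle treated cultures.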 As to conditions: S. cerevisiae cln2 rad14 strain, hits give high values. Summed up: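 Compounds are applied to the cln2 rad14 yeast strain, and growth is then compared with that of vehicle-treated cultures to give inhibition.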
Experiment [5] is described as follows: NCI Yeast Anticancer Drug Screen. Data for the bub3 strain (AID 167). The note with it: S. cerevisiae bub3 mutant strain, hits give high values. An outline of the steps:
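Steps: expose the mutant yeast strain to compound; grow alongside vehicle-treated cultures; measure growth; express inhibition against the vehicle cultures.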

Experiment [6] is described as follows: NCI Yeast Anticancer Drug Screen. Data for the mlh1 rad18 strain (AID 175). The note with it: S. cerevisiae mlh1 rad18 strain growth inhibition, hits give high values. An outline of the steps:
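Read-out is yeast growth inhibition, calculated against vehicle-only controls. The compound was applied to a strain engineered with DNA damage repair alterations.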

Setting [7] is: at 5.0 µM (retest, dose inferred, filed as 0.5).
[8] abbreviates: at 50.0 µM (retest, dose inferred, filed as 5.0).

Structures are written as SMILES. This is part of a sample that, as a whole, favours compounds with a hit. Of some 79,000 tested, about 15% had one in any assay. Unmarked numbers belong to inactive results. Activity calls are given as the source filed them. Cut-off read from the data, not from the text of the source: active = growth inhibition above about 70%; inactive = the rest.

In the case of `O=[N+]([O-])c1ccc2c(c1)Cc1cc(O)c(I)cc1-2`, the growth inhibition is 3% in experiment [1] (setting [7]); 91% (active) in experiment [1] (setting [8]); 97.5% (active) in experiment [1] (at 50.0 µM); 13% in experiment [2] (setting [7]); 92% (active) in experiment [2] (setting [8]); 97.8% (active) in experiment [2] (at 50.0 µM). Further, the growth inhibition is 3% in experiment [3] (setting [7]); 93% (active) in experiment [3] (setting [8]); 96.7% (active) in experiment [3] (at 50.0 µM); -10% in experiment [4] (setting [7]); 91% (active) in experiment [4] (setting [8]); 95.2% (active) in experiment [4] (at 50.0 µM). In addition, the growth inhibition in experiment [5] (setting [7]) was -4%; in experiment [5] (setting [8]), 93% (active); in experiment [5] (at 50.0 µM), 95.8% (active); in experiment [6] (setting [7]), -2%; in experiment [6] (setting [8]), 95% (active); in experiment [6] (at 50.0 µM) it was 97.2% (active).

Regarding `COc1cccc(C(=O)C(CN(C)C)CN(C)C)c1`, the growth inhibition is 22% in experiment [1] (setting [7]); 70% (active) in experiment [1] (setting [8]); 12.2% in experiment [1] (at 50.0 µM); 26% in experiment [2] (setting [7]); 69% in experiment [2] (setting [8]); 30.2% in experiment [2] (at 50.0 µM). The growth inhibition in experiment [3] (setting [7]) was 24%; in experiment [3] (setting [8]) it was 88% (active); in experiment [3] (at 50.0 µM), 61%; in experiment [4] (setting [7]), 24%; in experiment [4] (setting [8]), 79% (active); in experiment [4] (at 50.0 µM), 33%. The growth inhibition in experiment [5] (setting [7]) is 24%; in experiment [5] (setting [8]) it was 85% (active); in experiment [5] (at 50.0 µM) it was 71.2% (active); in experiment [6] (setting [7]), 30%; in experiment [6] (setting [8]) it was 93% (active); in experiment [6] (at 50.0 µM), 3%.

Regarding `Nc1ccc(C2CCC[C@H]2c2ccc(N)cc2)cc1` (stereo not given in full), the growth inhibition in experiment [1] (setting [7]) was 0%; in experiment [1] (setting [8]) it was 93% (active); in experiment [1] (at 50.0 µM), 48.8%; in experiment [2] (setting [7]), 15%; in experiment [2] (setting [8]), 87% (active); in experiment [2] (at 50.0 µM), 46.8%. Further, the growth inhibition was 14% in experiment [3] (setting [7]); 90% (active) in experiment [3] (setting [8]); 53.2% in experiment [3] (at 50.0 µM); 1% in experiment [4] (setting [7]); 66% in experiment [4] (setting [8]); 39.6% in experiment [4] (at 50.0 µM). The growth inhibition is -3% in experiment [5] (setting [7]); 81% (active) in experiment [5] (setting [8]); 58.6% in experiment [5] (at 50.0 µM); 21% in experiment [6] (setting [7]); 95% (active) in experiment [6] (setting [8]); 49.1% in experiment [6] (at 50.0 µM).

Regarding `CC(=O)Nc1nnc(C)s1`, the growth inhibition is 0% in experiment [1] (setting [7]); -3% in experiment [1] (setting [8]); 4.25% in experiment [1] (at 50.0 µM); 0% in experiment [2] (setting [7]); -3% in experiment [2] (setting [8]); -11.8% in experiment [2] (at 50.0 µM). Moreover, the growth inhibition was -2% in experiment [3] (setting [7]); -5% in experiment [3] (setting [8]); -4.4% in experiment [3] (at 50.0 µM); -3% in experiment [4] (setting [7]); 6% in experiment [4] (setting [8]); 13% in experiment [4] (at 50.0 µM). For the same compound, the growth inhibition in experiment [5] (setting [7]) is 1%; in experiment [5] (setting [8]), 1%; in experiment [5] (at 50.0 µM), -19.3%; in experiment [6] (setting [7]) it was 1%; in experiment [6] (setting [8]), -3%; in experiment [6] (at 50.0 µM) it was -18.8%.

For `O=C(NNC(=O)c1cccc(C(=O)NNC(=O)c2ccc(Cl)c(Cl)c2)n1)c1ccc(Cl)c(Cl)c1`, the growth inhibition is 35% in experiment [1] (setting [7]); 64% in experiment [1] (setting [8]); 44.5% in experiment [1] (at 50.0 µM); 37% in experiment [2] (setting [7]); 66% in experiment [2] (setting [8]); 45.8% in experiment [2] (at 50.0 µM). Besides, the growth inhibition is 47% in experiment [3] (setting [7]); 62% in experiment [3] (setting [8]); 52.7% in experiment [3] (at 50.0 µM); 54% in experiment [4] (setting [7]); 76% (active) in experiment [4] (setting [8]); 81.4% (active) in experiment [4] (at 50.0 µM). Moreover, the growth inhibition is 61% in experiment [5] (setting [7]); 80% (active) in experiment [5] (setting [8]); 70.2% (active) in experiment [5] (at 50.0 µM); 49% in experiment [6] (setting [7]); 71% (active) in experiment [6] (setting [8]); 51.4% in experiment [6] (at 50.0 µM).

With `CCOc1ccccc1N1C(=O)C=CC1=O`, the growth inhibition in experiment [1] (setting [7]) was 57%; in experiment [1] (setting [8]), 67%; in experiment [1] (at 50.0 µM), 92% (active); in experiment [2] (setting [7]), 60%; in experiment [2] (setting [8]), 75% (active); in experiment [2] (at 50.0 µM), 93.6% (active). For the same compound, the growth inhibition in experiment [3] (setting [7]) was 99% (active); in experiment [3] (setting [8]) it was 100% (active); in experiment [3] (at 50.0 µM), 93.8% (active); in experiment [4] (setting [7]) it was 99% (active); in experiment [4] (setting [8]) it was 100% (active); in experiment [4] (at 50.0 µM), 90.5% (active). For the same compound, the growth inhibition in experiment [5] (setting [7]) was 100% (active); in experiment [5] (setting [8]), 100% (active); in experiment [5] (at 50.0 µM), 92.3% (active); in experiment [6] (setting [7]) it was 42%; in experiment [6] (setting [8]) it was 58%; in experiment [6] (at 50.0 µM), 92.5% (active).

Turning to `O=C(O)/C=C/c1ccc([N+](=O)[O-])o1`, the growth inhibition is 12% in experiment [1] (setting [7]); 50% in experiment [1] (setting [8]); 87.4% (active) in experiment [1] (at 50.0 µM); 5% in experiment [2] (setting [7]); 38% in experiment [2] (setting [8]); 80% (active) in experiment [2] (at 50.0 µM). Further, the growth inhibition in experiment [3] (setting [7]) is 9%; in experiment [3] (setting [8]) it was 67%; in experiment [3] (at 50.0 µM), 90% (active); in experiment [4] (setting [7]), -3%; in experiment [4] (setting [8]), 38%; in experiment [4] (at 50.0 µM) it was 62.4%. Moreover, the growth inhibition was 4% in experiment [5] (setting [7]); 42% in experiment [5] (setting [8]); 76% (active) in experiment [5] (at 50.0 µM); 11% in experiment [6] (setting [7]); 81% (active) in experiment [6] (setting [8]); 93.2% (active) in experiment [6] (at 50.0 µM).

For `O=S(=O)(O)SCCNCCCCCC1CCCCC1`, the growth inhibition in experiment [1] (setting [7]) is 20%; in experiment [1] (setting [8]), 87% (active); in experiment [1] (at 50.0 µM) it was 15.3%; in experiment [2] (setting [7]), 27%; in experiment [2] (setting [8]) it was 94% (active); in experiment [2] (at 50.0 µM), 22.5%. The growth inhibition in experiment [3] (setting [7]) was 19%; in experiment [3] (setting [8]), 83% (active); in experiment [3] (at 50.0 µM) it was 65.5%; in experiment [4] (setting [7]), 32%; in experiment [4] (setting [8]), 71% (active); in experiment [4] (at 50.0 µM), 18.6%. In addition, the growth inhibition in experiment [5] (setting [7]) is 17%; in experiment [5] (setting [8]) it was 95% (active); in experiment [5] (at 50.0 µM), 52.2%; in experiment [6] (setting [7]), 34%; in experiment [6] (setting [8]), 93% (active); in experiment [6] (at 50.0 µM), 30.6%.

For the compound `CCCCCCCCC(C)c1ccccc1O` (stereo not given), the growth inhibition is -150% in experiment [1] (setting [7]); 96% (active) in experiment [1] (setting [8]); 99.7% (active) in experiment [1] (at 50.0 µM); -53% in experiment [2] (setting [7]); 98% (active) in experiment [2] (setting [8]); 99.7% (active) in experiment [2] (at 50.0 µM). Also, the growth inhibition in experiment [3] (setting [7]) is -68%; in experiment [3] (setting [8]), 96% (active); in experiment [3] (at 50.0 µM) it was 99.4% (active); in experiment [4] (setting [7]), -62%; in experiment [4] (setting [8]), 97% (active); in experiment [4] (at 50.0 µM) it was 99.4% (active). The growth inhibition in experiment [5] (setting [7]) was -56%; in experiment [5] (setting [8]) it was 96% (active); in experiment [5] (at 50.0 µM) it was 99.5% (active); in experiment [6] (setting [7]), -151%; in experiment [6] (setting [8]), 97% (active); in experiment [6] (at 50.0 µM), 99.4% (active).

For `CNC(=S)N/N=C/c1nccc(-c2ccccc2)c1C`, the growth inhibition in experiment [1] (setting [7]) is 4%; in experiment [1] (setting [8]), 93% (active); in experiment [1] (at 50.0 µM), 23.8%; in experiment [2] (setting [7]), -2%; in experiment [2] (setting [8]) it was 96% (active); in experiment [2] (at 50.0 µM), 48.9%. For the same compound, the growth inhibition in experiment [3] (setting [7]) is 3%; in experiment [3] (setting [8]) it was 96% (active); in experiment [3] (at 50.0 µM), 41.8%; in experiment [4] (setting [7]), -9%; in experiment [4] (setting [8]), 94% (active); in experiment [4] (at 50.0 µM), 39.1%. In addition, the growth inhibition in experiment [5] (setting [7]) is 2%; in experiment [5] (setting [8]), 94% (active); in experiment [5] (at 50.0 µM) it was -2.75%; in experiment [6] (setting [7]), -3%; in experiment [6] (setting [8]), 93% (active); in experiment [6] (at 50.0 µM), 74.7% (active).
